The source made the active and inactive calls. Unless noted, the rule behind the calls is not given here.
What was measured:
[1] = compounds binding Alexa647 anti-His antibody – biochemical, small-molecule microarray, 635 nm fluorescence, artefact control for SMM control protein annotation, primary screen (AID 1128); details: higher = more signal;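 note: score merges feature fluorescence with signal-to-noise for each printed compound spot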
[2] = test system: Human papillomavirus type 1a E7 protein (residues 1-88); assay: HPV1a E7 small-molecule binders, primary screen, biochemical, small-molecule microarray, residues 1-88, 635 nm (AID 1129); details: small-molecule microarray binding, fluorescence 635 nm; higher = more signal
[3] = biological target: Focal adhesion kinase 1 (Homo sapiens) (UniProt Q05397); assay: PTK2 protein binding on printed compound slides – biochemical, small-molecule microarray, 635/667 nm fluorescence, BSA, DTT, primary screen (AID 1130); details: 635 nm fluorescence, higher = more signal;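 note: composite of spot emission at 667 nm and signal to noise over triplicate slides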
Sequence of Focal adhesion kinase 1 (Homo sapiens) (Q05397 whole entry, looked up): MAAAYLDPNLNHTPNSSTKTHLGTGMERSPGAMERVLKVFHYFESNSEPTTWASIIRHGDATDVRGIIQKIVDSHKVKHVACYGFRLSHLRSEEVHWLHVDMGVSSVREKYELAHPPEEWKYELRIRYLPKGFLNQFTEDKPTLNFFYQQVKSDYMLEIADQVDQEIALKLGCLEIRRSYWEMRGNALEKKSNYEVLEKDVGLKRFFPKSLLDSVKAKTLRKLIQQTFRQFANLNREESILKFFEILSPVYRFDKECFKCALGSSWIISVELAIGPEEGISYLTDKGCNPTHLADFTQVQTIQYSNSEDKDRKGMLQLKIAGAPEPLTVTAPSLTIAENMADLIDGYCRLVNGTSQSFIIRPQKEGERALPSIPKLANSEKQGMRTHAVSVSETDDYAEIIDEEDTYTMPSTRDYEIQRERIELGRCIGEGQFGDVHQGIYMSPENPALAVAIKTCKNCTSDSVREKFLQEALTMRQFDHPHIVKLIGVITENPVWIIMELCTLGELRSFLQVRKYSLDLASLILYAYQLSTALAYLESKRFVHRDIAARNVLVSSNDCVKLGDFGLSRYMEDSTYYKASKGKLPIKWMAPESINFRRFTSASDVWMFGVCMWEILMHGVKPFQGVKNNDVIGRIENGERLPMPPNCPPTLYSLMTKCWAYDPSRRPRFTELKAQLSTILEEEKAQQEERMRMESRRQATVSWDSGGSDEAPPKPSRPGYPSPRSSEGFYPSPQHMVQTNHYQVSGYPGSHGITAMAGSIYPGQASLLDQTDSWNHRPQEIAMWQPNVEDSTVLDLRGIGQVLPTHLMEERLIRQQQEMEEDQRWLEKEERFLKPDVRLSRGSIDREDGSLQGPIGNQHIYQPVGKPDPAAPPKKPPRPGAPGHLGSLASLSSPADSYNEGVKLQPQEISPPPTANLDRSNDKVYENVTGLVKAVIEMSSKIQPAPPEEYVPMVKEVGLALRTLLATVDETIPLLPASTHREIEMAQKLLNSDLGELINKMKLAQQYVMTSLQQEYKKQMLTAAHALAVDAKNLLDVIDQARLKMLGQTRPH

[4] = test system: Fibrinogen (Alexa647-labelled); assay: Alexa647-fibrinogen binding to printed small molecules – biochemical, small-molecule microarray, 635/667 nm fluorescence, artefact control for SMM control-protein annotation, profiling panel (AID 1131); details: fibrinogen-A647 binding fluorescence, higher = more signal;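 note: z-score merges 667 nm fluorescence with per-spot signal-to-noise over triplicate slides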
[5] = biological target: Follistatin (Homo sapiens) (UniProt P19883); assay: FST protein binding to printed compounds – biochemical, small-molecule microarray, 635/667 nm fluorescence, primary screen (AID 1132); details: 635 nm fluorescence, higher = more signal
Sequence of Follistatin (Homo sapiens) (P19883 whole entry, looked up): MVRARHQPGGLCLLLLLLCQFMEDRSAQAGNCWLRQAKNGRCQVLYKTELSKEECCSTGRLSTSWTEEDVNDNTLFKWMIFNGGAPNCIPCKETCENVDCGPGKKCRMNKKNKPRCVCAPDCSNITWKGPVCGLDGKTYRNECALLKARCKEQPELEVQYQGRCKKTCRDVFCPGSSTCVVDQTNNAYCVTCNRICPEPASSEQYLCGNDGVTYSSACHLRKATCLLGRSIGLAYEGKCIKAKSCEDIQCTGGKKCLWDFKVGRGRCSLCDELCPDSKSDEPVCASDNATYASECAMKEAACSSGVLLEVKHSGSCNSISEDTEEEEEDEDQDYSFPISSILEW

[6] = biological target: Fibroblast growth factor 2 (Homo sapiens) (UniProt P09038); assay: basic fibroblast growth factor binding to printed compounds – biochemical, small-molecule microarray, 635/667 nm fluorescence, primary screen (AID 1133); details: FGF2, fluorescence 635/667, higher = more signal
Sequence of Fibroblast growth factor 2 (Homo sapiens) (P09038 whole entry, looked up): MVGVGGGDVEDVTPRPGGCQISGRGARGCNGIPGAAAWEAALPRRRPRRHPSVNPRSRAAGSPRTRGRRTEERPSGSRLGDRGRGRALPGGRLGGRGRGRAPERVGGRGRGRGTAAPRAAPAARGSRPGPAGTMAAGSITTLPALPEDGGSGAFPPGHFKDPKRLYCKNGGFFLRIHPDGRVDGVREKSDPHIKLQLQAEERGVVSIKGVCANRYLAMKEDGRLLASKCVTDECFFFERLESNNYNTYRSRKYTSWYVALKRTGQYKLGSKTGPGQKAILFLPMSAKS

[7] = JC-1 mitochondrial potential readout, lung cancer cells – cell-based, A549, JC-1 fluorescence, basal, 24 h, 100 nL, profiling panel (AID 1138); details: higher = more signal;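 note: A549 lung adenocarcinoma cells under basal conditions with no added stimulus; test concentration not given here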
Lefty1 = Lefty1 protein binding to printed compounds – biochemical, small-molecule microarray, 635/667 nm fluorescence, primary screen (AID 1139); details: fluorescence 635/667, higher = more signal
[8] = test system: wheat germ agglutinin (Triticum aestivum), Alexa647-labelled; assay: Alexa647-WGA lectin binding to printed small molecules – biochemical, small-molecule microarray, 635/667 nm fluorescence, artefact control for SMM control-protein annotation, profiling panel (AID 1140); details: WGA-A647 binding, 635 nm fluorescence, higher = more signal;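 note: score merges 667 nm feature emission with signal to noise over triplicate slides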
[9] = biological target: Luciferin 4-monooxygenase (Photinus pyralis) (UniProt P08659); assay: inhibition of purified Photinus pyralis luciferase – biochemical, luminescence, purified enzyme, 2006 set, primary screen (AID 1141); details: purified firefly luciferase, SteadyGlo luminescence, 30 min; higher = more signal, called active from +8 up or from −8 down;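 note: cell-free assay with purified firefly luciferase at 100 ng per well in PBS; test concentration not given here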
Sequence of Luciferin 4-monooxygenase (Photinus pyralis) (P08659 whole entry, looked up): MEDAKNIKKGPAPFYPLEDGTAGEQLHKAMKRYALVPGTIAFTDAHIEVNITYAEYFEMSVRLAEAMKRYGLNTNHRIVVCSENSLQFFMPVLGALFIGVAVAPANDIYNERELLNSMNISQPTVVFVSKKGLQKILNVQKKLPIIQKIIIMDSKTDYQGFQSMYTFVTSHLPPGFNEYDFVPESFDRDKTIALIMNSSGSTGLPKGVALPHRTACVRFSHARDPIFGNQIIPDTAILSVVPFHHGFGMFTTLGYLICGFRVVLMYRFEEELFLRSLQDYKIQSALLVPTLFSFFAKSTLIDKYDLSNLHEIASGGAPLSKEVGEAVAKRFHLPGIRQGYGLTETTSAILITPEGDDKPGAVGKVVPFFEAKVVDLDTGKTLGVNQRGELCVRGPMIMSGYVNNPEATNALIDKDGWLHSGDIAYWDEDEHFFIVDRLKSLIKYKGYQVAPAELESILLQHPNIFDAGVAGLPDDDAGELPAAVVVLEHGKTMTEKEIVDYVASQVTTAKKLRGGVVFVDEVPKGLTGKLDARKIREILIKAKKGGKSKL

[10] = test system: Wnt5a (protein binding on small-molecule microarray); assay: small molecules binding Wnt5a protein – biophysical, small-molecule microarray, 635/667 nm fluorescence, primary screen (AID 1142); details: 635 nm fluorescence, higher = more signal;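 note: fluorescence read at 667 nm with signal to noise per printed feature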
[11] = ATP-based viability of Huh7 replicon cells – cell-based, CellTiter-Glo luminescence, basal, 48 h, cytotoxicity control for HCV replication inhibitor project, primary screen (AID 1143); details: higher = more signal, called active from +8 up or from −8 down;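 note: Huh7 hepatoma cells carrying a hepatitis C replication reporter with no stimulus; test concentration not given here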
[12] = Pseudomonas biofilm growth suppression – PAO1 strain, BacTiter-Glo luminescence, LB-PBS, primary screen (AID 1144); details: P. aeruginosa PAO1 biofilm, 12 h, higher = more signal
[13] = basal CRE-LacZ reporter activity in PC12 – cell-based, unstimulated, primary screen (AID 1145); details: no forskolin, luminescence, 4.5 h, higher = more signal, called active from +8 up or from −8 down
[14] = forskolin-driven CRE-LacZ activity in PC12 – cell-based, CRE-LacZ reporter, forskolin-stimulated, primary screen (AID 1146); details: luminescence, 4.5 h, higher = more signal, called active from +8 up or from −8 down;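 note: PC12 cells with 6xCRE LacZ reporter stimulated by forskolin 10 µM; beta-galactosidase reporter signal reflecting CREB driven transcription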
[15] = biological target: Streptavidin (Streptomyces avidinii) (UniProt P22629); assay: compounds binding control protein streptavidin – biophysical, small-molecule microarray, 635/667 nm fluorescence, artefact control for SMM compound annotation, primary screen (AID 1147); details: higher = more signal;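 note: signal reflects streptavidin binding to arrayed compounds as a control protein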
Sequence of Streptavidin (Streptomyces avidinii) (P22629 whole entry, looked up): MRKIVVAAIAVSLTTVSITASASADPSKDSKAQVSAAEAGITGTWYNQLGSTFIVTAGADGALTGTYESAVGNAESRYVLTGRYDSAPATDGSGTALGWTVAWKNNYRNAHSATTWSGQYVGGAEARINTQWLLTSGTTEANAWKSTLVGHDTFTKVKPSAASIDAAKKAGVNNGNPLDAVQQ

[16] = probe aInhba binding on compound microarray – biochemical, small-molecule microarray, 635/667 nm fluorescence, primary screen (AID 1148); details: higher = more signal;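 note: score merges 667nm spot fluorescence with signal-to-noise for antibody binding to printed compounds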
Torsin-1A (Homo sapiens) [17] = biological target: Torsin-1A (Homo sapiens) (UniProt O14656); assay: TOR1A wild-type binding on microarray – cell lysate, small-molecule microarray, lysate, 635/667 nm, primary screen (AID 1149); details: COS7 hTOR1A-WT lysate, 635 nm fluorescence, higher = more signal
Sequence of Torsin-1A (Homo sapiens) (O14656 whole entry, looked up): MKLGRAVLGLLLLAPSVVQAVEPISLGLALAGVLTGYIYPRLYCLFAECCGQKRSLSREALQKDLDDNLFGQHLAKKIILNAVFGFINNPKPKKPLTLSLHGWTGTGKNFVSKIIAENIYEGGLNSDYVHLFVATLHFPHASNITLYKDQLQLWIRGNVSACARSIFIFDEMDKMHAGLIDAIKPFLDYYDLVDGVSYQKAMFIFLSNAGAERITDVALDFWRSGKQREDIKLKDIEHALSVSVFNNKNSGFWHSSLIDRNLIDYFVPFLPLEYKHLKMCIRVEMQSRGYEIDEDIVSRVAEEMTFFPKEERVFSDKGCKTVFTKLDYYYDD

Torsin-1A (Homo sapiens) [18] = biological target: Torsin-1A (Homo sapiens) (UniProt O14656); assay: torsin A mutant lysate binding on microarrays – cell lysate, small-molecule microarray, COS7 lysate, 635/667 nm fluorescence, primary screen (AID 1150); details: COS7 hTOR1A mutant lysate, 635 nm fluorescence, higher = more signal;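 note: score pools 667 nm emission and signal to noise measuring lysate protein binding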
[19] = test system: Sonic hedgehog protein (Shh); assay: Sonic hedgehog microarray binding compounds – biochemical, small-molecule microarray, 635/667 nm fluorescence, primary screen (AID 1151); details: 635 nm fluorescence, higher = more signal;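 note: Shh protein binding to compounds spotted on small-molecule microarray slides; score combines spot fluorescence intensity with signal-to-noise across triplicate slides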

Structure (SMILES)	composite z-score [1]	composite z-score [2]	composite z-score [3]	composite z-score [4]	composite z-score [5]	composite z-score [6]	z-score [7]	composite z-score (Lefty1)	composite z-score [8]	z-score [9]	composite z-score [10]	z-score [11]	z-score [12]	z-score [13]	z-score [14]	composite z-score [15]	composite z-score [16]	composite z-score (Torsin-1A (Homo sapiens) [17])	composite z-score (Torsin-1A (Homo sapiens) [18])	composite z-score [19]
CCc1cc2c(nc1CC)CCN(CCC(C)=NOC[C@@H](O)[C@H]1O[C@@H]3OC(C)(C)O[C@@H]3[C@H]1O)C2	0.29	-0.0321	-0.113	0.572	0.187	0.106	0.489	0.446	0.878	-0.0353 (inactive)	0.146	0.731 (inactive)	-0.319 (inactive)	0.006 (inactive)	0.347 (inactive)	0.18	-0.0216	0.3	0.101	0.528
O=C1c2ccccc2[C@@]2(Cc3ccccc3N(C3CC3)C2=O)[C@H](c2ccc(CO)cc2)N1Cc1ccccc1C(F)(F)F	0.534	-0.453	0.13	-1.41	-1.41	-1.09	-0.511	-1.32	0.286	0.62 (inactive)	-0.145	-4.35 (inactive)	-0.459 (inactive)	-0.258 (inactive)	-0.0879 (inactive)	-1.07	0.21	-1.02	-0.77	-0.537
